# Reference: article PMC7862700, “An all-to-all approach to the identification of sequence-specific readers for epigenetic DNA modifications on cytosine”
# Key:
# Experiment in all cases: DAPPL (digital affinity profiling via proximity ligation, sequencing); 10 mM Tris-HCl pH 7.5, 50 mM NaCl, 1 mM DTT, 4% glycerol, room temperature, 30 min; GST-TFs on glutathione beads, 16-mer random dsDNA library, 0.1% formaldehyde crosslink after washing; high values mean tight binding
# FLI1 = target: T1, FLI1 (Homo sapiens, UniProt Q01543 1-452); details: protein: recombinant; tags: N-terminal GST; dsDNA, one strand shown
# T1 sequence: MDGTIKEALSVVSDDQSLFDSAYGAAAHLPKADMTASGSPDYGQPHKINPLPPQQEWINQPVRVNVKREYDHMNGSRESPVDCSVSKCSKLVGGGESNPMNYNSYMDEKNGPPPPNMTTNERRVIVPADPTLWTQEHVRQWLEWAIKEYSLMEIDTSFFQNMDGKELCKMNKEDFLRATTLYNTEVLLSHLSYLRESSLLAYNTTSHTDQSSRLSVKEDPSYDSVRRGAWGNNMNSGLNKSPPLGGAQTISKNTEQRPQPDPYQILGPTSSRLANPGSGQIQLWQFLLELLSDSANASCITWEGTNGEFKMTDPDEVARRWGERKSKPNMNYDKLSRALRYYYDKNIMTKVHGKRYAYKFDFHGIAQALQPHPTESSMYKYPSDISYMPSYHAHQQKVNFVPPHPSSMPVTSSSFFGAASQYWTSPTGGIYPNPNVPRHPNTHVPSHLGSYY
# Procedure, shortened: (§1)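 Human transcription factors fused to GST were expressed in yeast, captured on glutathione beads, given DNA barcodes and pooled with a GST-only negative control. Pools were incubated with 200 nmole of a 16-mer random double-stranded DNA library in Tris/NaCl/DTT/glycerol buffer at room temperature for 30 min. They were then washed, crosslinked with 0.1% formaldehyde, proximity-ligated (BsaI/T4 ligase, 1 h, 37 °C), PCR-amplified and sequenced on an Illumina NextSeq500. Binding signal is each 6-mer's read frequency for a factor divided by its frequency for the GST control.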
# ELK1 = target: T2, ELK1 (Homo sapiens, UniProt P19419 1-428); details: protein: recombinant; tags: N-terminal GST; dsDNA, one strand shown
# T2 sequence: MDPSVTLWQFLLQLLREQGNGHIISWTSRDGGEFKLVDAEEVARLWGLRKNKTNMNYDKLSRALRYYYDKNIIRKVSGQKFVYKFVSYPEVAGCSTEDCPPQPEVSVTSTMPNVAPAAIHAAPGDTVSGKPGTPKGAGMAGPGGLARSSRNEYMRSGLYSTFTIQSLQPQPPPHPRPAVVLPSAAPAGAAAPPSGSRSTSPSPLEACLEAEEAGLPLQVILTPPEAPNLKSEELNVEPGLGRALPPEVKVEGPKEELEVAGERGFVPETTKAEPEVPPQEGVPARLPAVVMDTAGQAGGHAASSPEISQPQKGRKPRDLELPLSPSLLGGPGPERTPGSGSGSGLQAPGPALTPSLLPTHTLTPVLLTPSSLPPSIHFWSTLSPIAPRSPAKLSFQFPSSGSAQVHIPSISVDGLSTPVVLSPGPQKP
# Procedure, shortened: as §1
# GABPA = target: T3, GABPA (Homo sapiens, UniProt Q06546 1-454); details: protein: recombinant; tags: N-terminal GST; dsDNA, one strand shown
# T3 sequence: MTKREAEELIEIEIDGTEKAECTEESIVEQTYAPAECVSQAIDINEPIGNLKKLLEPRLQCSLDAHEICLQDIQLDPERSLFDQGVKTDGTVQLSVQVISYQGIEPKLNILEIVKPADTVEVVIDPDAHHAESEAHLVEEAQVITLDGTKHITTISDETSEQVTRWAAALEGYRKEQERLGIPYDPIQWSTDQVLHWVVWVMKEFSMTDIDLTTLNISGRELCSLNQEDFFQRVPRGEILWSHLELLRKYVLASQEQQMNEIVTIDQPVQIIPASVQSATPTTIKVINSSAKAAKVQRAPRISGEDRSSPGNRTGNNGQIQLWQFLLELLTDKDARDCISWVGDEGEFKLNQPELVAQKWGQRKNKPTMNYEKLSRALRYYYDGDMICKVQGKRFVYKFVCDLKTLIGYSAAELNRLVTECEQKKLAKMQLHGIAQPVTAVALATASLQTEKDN
# Procedure, shortened: as §1
# ERG = target: T4, ERG (Homo sapiens, UniProt P11308 1-479); details: protein: recombinant; tags: N-terminal GST; dsDNA, one strand shown
# T4 sequence: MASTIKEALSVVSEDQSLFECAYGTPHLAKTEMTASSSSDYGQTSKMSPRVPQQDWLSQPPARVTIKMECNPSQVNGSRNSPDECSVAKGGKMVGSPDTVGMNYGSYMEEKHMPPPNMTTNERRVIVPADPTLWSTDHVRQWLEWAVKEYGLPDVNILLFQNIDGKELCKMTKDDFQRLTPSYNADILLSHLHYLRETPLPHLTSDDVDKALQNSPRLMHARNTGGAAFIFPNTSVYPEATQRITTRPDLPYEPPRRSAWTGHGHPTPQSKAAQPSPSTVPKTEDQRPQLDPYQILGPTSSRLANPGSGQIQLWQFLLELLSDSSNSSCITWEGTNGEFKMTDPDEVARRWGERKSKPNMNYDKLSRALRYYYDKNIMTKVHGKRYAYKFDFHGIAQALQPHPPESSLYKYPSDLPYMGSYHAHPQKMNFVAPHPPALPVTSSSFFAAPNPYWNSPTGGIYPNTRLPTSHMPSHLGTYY
# Procedure, shortened: as §1
# ELF1 = ELF1 (Homo sapiens, UniProt P32519 1-619); details: protein: recombinant; tags: N-terminal GST; dsDNA, one strand shown
# Procedure, shortened: as §1
# EHF = target: T5, EHF (Homo sapiens, UniProt Q9NZC4 1-300); details: protein: recombinant; tags: N-terminal GST; dsDNA, one strand shown
# T5 sequence: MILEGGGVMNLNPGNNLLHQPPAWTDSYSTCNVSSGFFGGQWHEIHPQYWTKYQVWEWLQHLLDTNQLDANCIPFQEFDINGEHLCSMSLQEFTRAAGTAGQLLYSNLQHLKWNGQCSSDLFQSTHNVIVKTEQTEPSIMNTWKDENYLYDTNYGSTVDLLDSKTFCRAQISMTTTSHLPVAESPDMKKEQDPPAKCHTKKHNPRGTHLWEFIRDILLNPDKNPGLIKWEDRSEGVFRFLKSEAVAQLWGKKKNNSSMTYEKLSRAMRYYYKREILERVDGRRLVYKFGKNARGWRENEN
# Procedure, shortened: as §1
# SPI1 = SPI1 (Homo sapiens, UniProt P17947 1-270); details: protein: recombinant; tags: N-terminal GST; dsDNA, one strand shown
# Procedure, shortened: as §1
# SPIB = SPIB (Homo sapiens, UniProt Q01892 1-262); details: protein: recombinant; tags: N-terminal GST; dsDNA, one strand shown
# Procedure, shortened: as §1
# ELK3 = target: T6, ELK3 (Homo sapiens, UniProt P41970 1-407); details: protein: recombinant; tags: N-terminal GST; dsDNA, one strand shown
# T6 sequence: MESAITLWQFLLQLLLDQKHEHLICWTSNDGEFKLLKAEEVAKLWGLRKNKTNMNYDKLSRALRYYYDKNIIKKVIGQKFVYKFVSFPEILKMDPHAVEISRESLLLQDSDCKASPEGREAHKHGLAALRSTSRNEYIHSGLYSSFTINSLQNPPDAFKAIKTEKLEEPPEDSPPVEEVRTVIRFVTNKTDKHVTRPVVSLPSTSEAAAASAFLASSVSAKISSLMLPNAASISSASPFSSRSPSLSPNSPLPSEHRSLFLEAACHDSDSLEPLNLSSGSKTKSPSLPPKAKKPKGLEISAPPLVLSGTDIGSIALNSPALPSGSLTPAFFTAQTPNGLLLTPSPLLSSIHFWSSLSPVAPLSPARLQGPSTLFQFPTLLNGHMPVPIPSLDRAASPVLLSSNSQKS
# Procedure, shortened: as §1
# FEV = target: T7, FEV (Homo sapiens, UniProt Q99581 1-238); details: protein: recombinant; tags: N-terminal GST; dsDNA, one strand shown
# T7 sequence: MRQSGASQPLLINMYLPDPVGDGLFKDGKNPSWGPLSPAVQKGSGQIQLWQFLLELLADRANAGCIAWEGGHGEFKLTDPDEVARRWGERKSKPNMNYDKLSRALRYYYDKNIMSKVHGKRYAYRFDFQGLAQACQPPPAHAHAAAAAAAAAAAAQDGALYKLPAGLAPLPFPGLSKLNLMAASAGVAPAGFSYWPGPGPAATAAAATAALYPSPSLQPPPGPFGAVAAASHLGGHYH
# Procedure, shortened: as §1
# ETV5 = ETV5 (Homo sapiens, UniProt P41161 1-510); details: protein: recombinant; tags: N-terminal GST; dsDNA, one strand shown
# Procedure, shortened: as §1
# HSF1 = HSF1 (Homo sapiens, UniProt Q00613 1-529); details: protein: recombinant; tags: N-terminal GST; chain copies: 3; dsDNA, one strand shown
# Procedure, shortened: as §1
# SPIC = target: T8, SPIC (Homo sapiens, UniProt Q8N5J4 1-248); details: protein: recombinant; tags: N-terminal GST; dsDNA, one strand shown
# T8 sequence: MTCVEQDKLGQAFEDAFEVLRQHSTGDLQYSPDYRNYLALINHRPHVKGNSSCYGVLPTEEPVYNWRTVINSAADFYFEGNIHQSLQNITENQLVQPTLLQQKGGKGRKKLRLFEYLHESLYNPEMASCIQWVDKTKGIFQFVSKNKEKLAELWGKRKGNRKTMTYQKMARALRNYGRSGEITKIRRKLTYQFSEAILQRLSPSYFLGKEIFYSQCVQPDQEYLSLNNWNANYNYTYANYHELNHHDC
# Procedure, shortened: as §1
# ELF4 = ELF4 (Homo sapiens, UniProt Q99607 1-663); details: protein: recombinant; tags: N-terminal GST; dsDNA, one strand shown
# Procedure, shortened: as §1
# ELK4 = target: T9, ELK4 (Homo sapiens, UniProt P28324-2 1-405); details: protein: recombinant; tags: N-terminal GST; dsDNA, one strand shown
# T9 sequence: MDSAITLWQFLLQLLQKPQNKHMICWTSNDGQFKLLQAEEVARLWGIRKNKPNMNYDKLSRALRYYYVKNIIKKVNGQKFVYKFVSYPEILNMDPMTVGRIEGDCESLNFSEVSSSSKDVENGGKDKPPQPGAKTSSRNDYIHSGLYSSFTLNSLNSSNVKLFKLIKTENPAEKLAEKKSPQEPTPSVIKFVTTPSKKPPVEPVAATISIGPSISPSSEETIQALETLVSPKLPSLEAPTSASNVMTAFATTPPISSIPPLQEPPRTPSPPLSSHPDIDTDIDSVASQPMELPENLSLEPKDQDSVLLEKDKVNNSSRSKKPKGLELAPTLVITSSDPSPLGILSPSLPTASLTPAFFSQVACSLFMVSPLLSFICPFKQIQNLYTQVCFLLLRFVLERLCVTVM
# Procedure, shortened: as §1
# ETV2 = target: T10, ETV2 (Homo sapiens, UniProt O00321 1-342); details: protein: recombinant; tags: N-terminal GST; dsDNA, one strand shown
# T10 sequence: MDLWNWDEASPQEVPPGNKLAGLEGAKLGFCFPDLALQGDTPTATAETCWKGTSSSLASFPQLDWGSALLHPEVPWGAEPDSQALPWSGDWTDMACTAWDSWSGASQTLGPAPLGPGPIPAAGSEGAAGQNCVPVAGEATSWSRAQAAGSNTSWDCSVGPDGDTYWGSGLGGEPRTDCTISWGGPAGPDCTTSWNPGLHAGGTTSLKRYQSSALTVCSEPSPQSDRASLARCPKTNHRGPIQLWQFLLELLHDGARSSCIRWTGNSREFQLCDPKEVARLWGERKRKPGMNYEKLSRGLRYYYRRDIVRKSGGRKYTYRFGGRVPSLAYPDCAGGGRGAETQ
# Procedure, shortened: as §1
# ELF3 = target: T11, ELF3 (Homo sapiens, UniProt P78545 1-371); details: protein: recombinant; tags: N-terminal GST; dsDNA, one strand shown
# T11 sequence: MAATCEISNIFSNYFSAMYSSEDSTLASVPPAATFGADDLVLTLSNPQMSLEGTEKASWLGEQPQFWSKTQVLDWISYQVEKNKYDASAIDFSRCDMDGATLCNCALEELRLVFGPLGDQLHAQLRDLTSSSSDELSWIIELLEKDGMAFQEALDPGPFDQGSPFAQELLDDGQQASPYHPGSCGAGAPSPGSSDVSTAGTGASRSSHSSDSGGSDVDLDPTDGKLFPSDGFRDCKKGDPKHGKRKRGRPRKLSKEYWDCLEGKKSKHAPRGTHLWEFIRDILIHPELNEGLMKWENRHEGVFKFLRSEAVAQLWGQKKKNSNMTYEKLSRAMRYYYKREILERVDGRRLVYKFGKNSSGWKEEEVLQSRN
# Procedure, shortened: as §1
# CRX = CRX (Homo sapiens, UniProt O43186 1-299); details: protein: recombinant; tags: N-terminal GST; dsDNA, one strand shown
# Procedure, shortened: as §1
# ETV1 = ETV1 (Homo sapiens, UniProt P50549 1-477); details: protein: recombinant; tags: N-terminal GST; dsDNA, one strand shown
# Procedure, shortened: as §1
# Chain of ELF1 (P32519 whole entry): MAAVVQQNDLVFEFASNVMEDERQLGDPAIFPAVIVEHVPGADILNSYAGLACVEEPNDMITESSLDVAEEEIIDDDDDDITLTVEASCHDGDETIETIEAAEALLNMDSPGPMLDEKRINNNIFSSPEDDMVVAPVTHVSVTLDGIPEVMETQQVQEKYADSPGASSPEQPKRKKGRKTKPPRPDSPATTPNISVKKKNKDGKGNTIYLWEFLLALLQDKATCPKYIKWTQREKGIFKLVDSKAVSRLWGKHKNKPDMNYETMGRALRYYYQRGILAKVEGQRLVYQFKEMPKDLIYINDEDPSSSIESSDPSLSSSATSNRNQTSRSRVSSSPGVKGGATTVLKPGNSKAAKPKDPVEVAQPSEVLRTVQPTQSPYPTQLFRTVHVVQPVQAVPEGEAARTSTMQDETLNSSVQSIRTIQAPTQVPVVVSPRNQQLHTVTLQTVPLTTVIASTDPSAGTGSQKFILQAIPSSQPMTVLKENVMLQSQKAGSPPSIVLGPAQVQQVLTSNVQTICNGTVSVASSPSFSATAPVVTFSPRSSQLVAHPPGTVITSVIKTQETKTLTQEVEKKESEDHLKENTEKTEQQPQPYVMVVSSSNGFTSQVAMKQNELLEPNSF
# Chain of CRX (O43186 whole entry): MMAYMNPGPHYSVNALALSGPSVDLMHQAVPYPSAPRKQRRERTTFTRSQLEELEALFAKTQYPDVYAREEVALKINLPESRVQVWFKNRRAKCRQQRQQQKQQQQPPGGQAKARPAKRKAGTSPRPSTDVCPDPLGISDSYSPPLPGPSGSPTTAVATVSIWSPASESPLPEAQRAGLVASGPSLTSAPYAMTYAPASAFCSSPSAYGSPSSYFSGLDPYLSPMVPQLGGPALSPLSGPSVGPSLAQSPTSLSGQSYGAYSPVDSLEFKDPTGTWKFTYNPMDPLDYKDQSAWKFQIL
# Chain of ETV5 (P41161 whole entry): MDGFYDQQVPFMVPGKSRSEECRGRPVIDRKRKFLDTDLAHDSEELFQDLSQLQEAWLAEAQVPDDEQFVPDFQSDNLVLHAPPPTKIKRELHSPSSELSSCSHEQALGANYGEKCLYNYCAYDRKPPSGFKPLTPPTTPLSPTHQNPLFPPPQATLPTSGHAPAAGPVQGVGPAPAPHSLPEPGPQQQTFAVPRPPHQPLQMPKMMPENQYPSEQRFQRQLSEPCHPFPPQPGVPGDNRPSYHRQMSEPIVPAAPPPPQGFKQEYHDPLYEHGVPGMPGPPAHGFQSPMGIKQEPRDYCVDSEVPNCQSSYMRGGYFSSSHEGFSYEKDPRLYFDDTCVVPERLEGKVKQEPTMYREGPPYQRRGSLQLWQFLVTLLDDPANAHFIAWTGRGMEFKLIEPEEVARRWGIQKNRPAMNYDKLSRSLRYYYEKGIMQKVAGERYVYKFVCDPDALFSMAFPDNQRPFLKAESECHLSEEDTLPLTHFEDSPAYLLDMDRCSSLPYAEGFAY
# Chain of ETV1 (P50549 whole entry): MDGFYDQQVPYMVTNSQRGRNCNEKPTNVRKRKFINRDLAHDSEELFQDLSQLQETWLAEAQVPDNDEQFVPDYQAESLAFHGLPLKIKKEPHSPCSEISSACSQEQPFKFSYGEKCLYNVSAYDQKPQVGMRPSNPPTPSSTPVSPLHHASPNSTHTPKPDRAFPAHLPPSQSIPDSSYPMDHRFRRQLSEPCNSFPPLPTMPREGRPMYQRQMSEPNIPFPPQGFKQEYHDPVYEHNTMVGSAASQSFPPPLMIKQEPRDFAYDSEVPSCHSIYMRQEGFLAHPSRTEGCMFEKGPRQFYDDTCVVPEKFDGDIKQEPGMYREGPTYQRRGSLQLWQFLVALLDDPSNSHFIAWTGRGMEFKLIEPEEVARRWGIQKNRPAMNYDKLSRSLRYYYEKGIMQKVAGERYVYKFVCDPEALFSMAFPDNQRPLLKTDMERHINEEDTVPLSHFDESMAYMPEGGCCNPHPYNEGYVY
# Chain of SPIB (Q01892 whole entry): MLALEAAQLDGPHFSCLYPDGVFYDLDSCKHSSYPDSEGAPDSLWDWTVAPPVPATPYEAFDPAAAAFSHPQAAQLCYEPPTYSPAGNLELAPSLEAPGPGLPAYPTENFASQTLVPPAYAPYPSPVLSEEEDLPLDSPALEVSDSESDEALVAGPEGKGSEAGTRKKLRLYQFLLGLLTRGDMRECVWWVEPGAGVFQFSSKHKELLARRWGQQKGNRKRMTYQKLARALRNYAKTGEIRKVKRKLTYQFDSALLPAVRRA
# Chain of ELF4 (Q99607 whole entry): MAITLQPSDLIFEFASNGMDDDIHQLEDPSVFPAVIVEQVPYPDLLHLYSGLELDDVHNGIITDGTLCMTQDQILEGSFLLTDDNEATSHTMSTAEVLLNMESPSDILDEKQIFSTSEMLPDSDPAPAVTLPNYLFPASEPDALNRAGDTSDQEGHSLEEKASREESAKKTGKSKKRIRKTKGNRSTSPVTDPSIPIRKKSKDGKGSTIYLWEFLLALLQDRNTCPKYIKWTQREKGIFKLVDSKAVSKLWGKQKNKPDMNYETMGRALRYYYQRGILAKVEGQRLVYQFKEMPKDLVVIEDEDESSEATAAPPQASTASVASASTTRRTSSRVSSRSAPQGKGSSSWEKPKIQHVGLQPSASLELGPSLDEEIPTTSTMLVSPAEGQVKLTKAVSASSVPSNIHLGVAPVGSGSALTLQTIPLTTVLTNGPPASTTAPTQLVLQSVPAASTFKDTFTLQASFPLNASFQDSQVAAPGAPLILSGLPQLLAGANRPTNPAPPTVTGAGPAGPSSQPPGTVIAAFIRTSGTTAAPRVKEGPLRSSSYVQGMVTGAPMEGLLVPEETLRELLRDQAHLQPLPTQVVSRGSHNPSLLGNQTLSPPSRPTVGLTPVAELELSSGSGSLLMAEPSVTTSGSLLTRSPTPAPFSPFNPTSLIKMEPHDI
# Chain of HSF1 (Q00613 whole entry): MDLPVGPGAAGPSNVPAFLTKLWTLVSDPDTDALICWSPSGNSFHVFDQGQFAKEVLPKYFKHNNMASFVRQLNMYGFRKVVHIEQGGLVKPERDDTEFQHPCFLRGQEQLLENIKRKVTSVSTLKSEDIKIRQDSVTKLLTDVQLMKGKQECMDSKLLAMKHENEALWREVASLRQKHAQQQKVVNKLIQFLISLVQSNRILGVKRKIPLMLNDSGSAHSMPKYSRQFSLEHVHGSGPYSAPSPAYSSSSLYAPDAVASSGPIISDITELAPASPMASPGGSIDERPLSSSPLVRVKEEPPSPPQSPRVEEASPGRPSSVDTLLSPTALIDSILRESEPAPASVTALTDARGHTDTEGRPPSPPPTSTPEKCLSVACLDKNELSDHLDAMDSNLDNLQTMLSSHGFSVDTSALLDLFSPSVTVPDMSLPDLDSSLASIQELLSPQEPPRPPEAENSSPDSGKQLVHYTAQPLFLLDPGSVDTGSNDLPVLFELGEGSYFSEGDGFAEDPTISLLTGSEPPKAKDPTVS
sequence,measurement,setting,value
GCTTTG,binding signal,FLI1,"1.24 fold enrichment (6-mer frequency, TF over GST control)"
same,binding signal,ELK1,"1.1 fold enrichment (6-mer frequency, TF over GST control)"
same,binding signal,GABPA,"1.11 fold enrichment (6-mer frequency, TF over GST control)"
same,binding signal,ERG,"1.15 fold enrichment (6-mer frequency, TF over GST control)"
same,binding signal,ELF1,"1.14 fold enrichment (6-mer frequency, TF over GST control)"
same,binding signal,EHF,"1.15 fold enrichment (6-mer frequency, TF over GST control)"
same,binding signal,SPI1,"1.07 fold enrichment (6-mer frequency, TF over GST control)"
same,binding signal,SPIB,"1.14 fold enrichment (6-mer frequency, TF over GST control)"
same,binding signal,ELK3,"1.12 fold enrichment (6-mer frequency, TF over GST control)"
same,binding signal,FEV,"1.08 fold enrichment (6-mer frequency, TF over GST control)"
same,binding signal,ETV5,"1.11 fold enrichment (6-mer frequency, TF over GST control)"
same,binding signal,HSF1,"1.23 fold enrichment (6-mer frequency, TF over GST control)"
same,binding signal,SPIC,"1.22 fold enrichment (6-mer frequency, TF over GST control)"
same,binding signal,ELF4,"1.17 fold enrichment (6-mer frequency, TF over GST control)"
same,binding signal,ELK4,"1.22 fold enrichment (6-mer frequency, TF over GST control)"
same,binding signal,ETV2,"1.22 fold enrichment (6-mer frequency, TF over GST control)"
same,binding signal,ELF3,"1.16 fold enrichment (6-mer frequency, TF over GST control)"
same,binding signal,CRX,"1.49 fold enrichment (6-mer frequency, TF over GST control)"
same,binding signal,ETV1,"1.16 fold enrichment (6-mer frequency, TF over GST control)"
